Structures are written as SMILES. “And” between values parts separate entries of the source, which are not always exact repeats. Equal entries are not always repeated. Records with an inconclusive call do not appear. The source made the active and inactive calls. Unless noted, calls come from the whole dose curve; as a rule, active = well fitted curve in the direction sought with a large enough effect; inconclusive = small, poorly fitted or top-dose-only effect, or another doubt; inactive = no such curve, though single readings can be large; an effect the other way counts as inactive or inconclusive. Bounds are passed on as bounds.

This is an account of results in PubChem BioAssay (NCATS).

The nature of experiment [1]: Cell Viability - Hek293 (AID 427;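 active = compounds whose dose-response curve shows a full or clear partial loss of cell viability, called from curve shape rather than a numeric limit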;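 note: potency is the fitted concentration of half-maximal effect; cells exposed to compound for 40 hours at 37 °C before reading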). Conditions: qHTS. In outline: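 Luminescent ATP read-out (CellTiter-Glo, 20 min RT) after 40 hr compound exposure at 37 °C in complete medium. Signal normalized to DMSO (basal) and 100 uM tamoxifen (100% inhibition); concentration-response fitted with the standard Hill equation to give AC50.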
A general note: In qHTS, concentration-response curves come from the screen itself.

Experiment [2] is described as follows: Cell Viability - SH-SY5Y (AID 544).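 Note: 0% = DMSO alone and -100% = 100 µM tamoxifen; nearly all actives have a fitted effect of over 55% in size.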 As to conditions: SH-SY5Y neuroblastoma cell viability; viability change, negative = cytotoxic: at 92.2 µM (top of the series). An outline of the steps: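 Luminescent ATP read-out (CellTiter-Glo) measures loss of viable SH-SY5Y neuroblastoma cells after 40 hr compound exposure at 37 °C. AC50 values derive from standard Hill modelling of qHTS concentration-response data.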

Experiment [3] can be described thus: Cell Viability - Mesenchymal (AID 546).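 Note: cells exposed to compound for 40 hours before reading; 0% = DMSO only and -100% = 100 µM tamoxifen.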 As to conditions: mesenchymal cells viability, qHTS; series mostly up to 91.7 µM. An outline of the steps:
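Normal human renal glomerulus-derived kidney mesenchymal cells, 1000 per well in complete medium, were treated with compounds for 40 hr at 37 °C. Viability was read as intracellular ATP by CellTiter-Glo luminescence; AC50 values came from Hill-equation fits of qHTS concentration-response data.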

Experiment [4] has as its target Cytochrome P450 3A4 (Homo sapiens) (UniProt P08684). The experiment in a line: qHTS Assay for Inhibitors and Substrates of Cytochrome P450 3A4 (AID 884). Note: % is set by controls: 0 for no effect and ±100 for the full control effect; nearly all actives have a fitted effect of over 50% in size. Conditions: recombinant CYP3A4, Luciferin-PPXE luminescence; series mostly up to 57.1 µM. In outline:
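20 nM human CYP3A4 with 25 uM Luciferin-PPXE (at KM) in 200 mM KPO4, preincubated 10 min with compound; NADPH regeneration started a 60 min RT reaction. Luciferin detected by luminescence, normalized to 57 uM ketoconazole as full inhibition.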

Experiment [5] is described as follows: MultiTox-Fluor Cytotoxicity Assay - LYMP1-002 - Dead Cells (AID 960). Note: nearly all actives have a fitted effect of over 60% in size. Conditions: LYMP1-002 lymphoblastoid cells, dead-cell protease fluorescence; series mostly up to 46.1 µM. An outline of the steps:
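LYMP1-002 cells 2500/well; 5 hr 37 C pre-incubation; compound 16 hr 37 C; MultiTox-Fluor reagent 60 min RT; dead-cell fluor Ex/Em 485/520. Norm. to DMSO (0%) vs 15 uM tetraoctylammonium bromide (100%); Hill AC50.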

The nature of experiment [6]: Cell Viability - LYMP2-005 (AID 967).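 Note: plate controls were DMSO only for no effect and 92 µM tetraoctylammonium bromide control for full effect.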 As to conditions: LYMP2-005 lymphoblastoid cell viability; series mostly up to 92.2 µM. In outline: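 CellTiter-Glo luminescence (cellular ATP) read-out; LYMP2-005 lymphoblastoid cells, 2500/well, 5 h pre-incubation, then 24 h compound exposure at 37 C in complete medium. Tetraoctylammonium bromide positive control; AC50 by standard Hill fit.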

Experiment [7] in a line: Cell Viability - LYMP2-019 (AID 973).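 Note: 0% = DMSO alone and full effect = 92 µM tetraoctylammonium bromide; nearly all actives have a fitted effect of over 55% in size.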 As to conditions: LYMP2-019 lymphoblastoid cell line viability; series mostly up to 92.2 µM. An outline of the steps: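 Luminescent ATP read-out (CellTiter-Glo, 30 min room temperature) served as the viability measure after 24 hr treatment of lymphoblastoid cells at 37 C. Concentration-response data were fitted to the Hill equation for AC50.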

Experiment [8] in a line: Cell Viability - LYMP2-010 (AID 981). Note: % is set by controls: 0 for no effect and ±100 for the full control effect; nearly all actives have a fitted effect of over 55% in size. As to conditions: LYMP2-010 lymphoblastoid cell viability, qHTS; series mostly up to 92.2 µM. In outline: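 Luminescent ATP signal (CellTiter-Glo) served as the viability read-out. Cells of the human lymphoblastoid line were treated with compound over a concentration range for 24 hours at 37 C, and AC50 values came from Hill-equation modeling.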

Experiment [9] can be described thus: Cell Viability - LYMP2-024 (AID 988).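 Note: plate controls were DMSO only for no effect and 92 µM tetraoctylammonium bromide for full effect; nearly all actives have a fitted effect of over 60% in size.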 As to conditions: LYMP2-024 lymphoblastoid cell viability; series mostly up to 92.2 µM. An outline of the steps: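 Steps: seed 2500 cells/well, 5 hr 37 C; add compound, 24 hr 37 C; add CellTiter-Glo, 30 min room temperature; read luminescence. AC50 derived by Hill modelling of concentration-dependent ATP loss.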
The nature of experiment [10]: Cell Viability - LYMP2-026 (AID 989). Note: % is set by controls: 0 for no effect and ±100 for the full control effect; nearly all actives have a fitted effect of over 50% in size. As to conditions: LYMP2-026 lymphoblastoid cell viability, qHTS; series mostly up to 92.2 µM. An outline of the steps: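 Luminescent ATP signal (CellTiter-Glo, 30 min room temperature) measures viable lymphoblastoid cells after 24 hr compound treatment at 37 C. Decreased ATP reflects acute toxicity; AC50 values come from Hill-equation modeling.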

Experiment [11] in a line: Cell Viability - LYMP1-002 - Assay at 40 hr (AID 994).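 Note: 0% = DMSO only and full inhibition = 92 µM tetraoctylammonium bromide; nearly all actives have a fitted effect of over 60% in size.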 As to conditions: LYMP1-002 lymphoblastoid cell viability; series mostly up to 92.2 µM. An outline of the steps: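 Luminescent ATP signal served as the viability readout, with decreases taken as toxicity. Cells were treated with compounds across a concentration range for 40 hours at 37 C, and AC50 values came from standard Hill modeling.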

The target in experiment [12] is Peroxisome proliferator-activated receptor gamma (Homo sapiens) (UniProt P37231). The experiment in a line: qHTS assay for small molecule agonists of peroxisome proliferator-activated receptor gamma signaling (AID 588536; active = well fitted curve in the direction sought with a large enough effect in the signal ratio, with a control signal flat, not every such curve was filed as active; the % refers to the signal ratio;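 note: 0% = DMSO basal wells and 100% = rosiglitazone at 2 µM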). Conditions: HEK293 PPARg-UAS-bla, beta-lactamase ratio, 16 h, percent of rosiglitazone response, DMSO as zero; series mostly up to 76.7 µM. An outline of the steps:
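PPAR-gamma-UAS-bla HEK293 cells in medium with 1% charcoal/dextran-treated FBS were exposed to compounds for 16 h at 37 C. Beta-lactamase activity was read with CCF4 substrate (405 nm excitation, 460/530 nm emission).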

A short description of experiment [13]: qHTS assay for small molecule agonists of retinoid X receptor alpha signaling (AID 588544; calls by dose curve). Conditions: HEK293T RXRa-UAS-bla, beta-lactamase reporter, 18 h; 530 nm emission.
The target of experiment [14] is Retinoic acid receptor RXR-alpha (Homo sapiens) (UniProt P19793). The description is as above. Conditions: HEK293T RXRa-UAS-bla, beta-lactamase reporter, 18 h; series mostly up to 76.7 µM.
Retinoic acid receptor RXR-alpha (Homo sapiens), sequence (P19793 whole entry, looked up): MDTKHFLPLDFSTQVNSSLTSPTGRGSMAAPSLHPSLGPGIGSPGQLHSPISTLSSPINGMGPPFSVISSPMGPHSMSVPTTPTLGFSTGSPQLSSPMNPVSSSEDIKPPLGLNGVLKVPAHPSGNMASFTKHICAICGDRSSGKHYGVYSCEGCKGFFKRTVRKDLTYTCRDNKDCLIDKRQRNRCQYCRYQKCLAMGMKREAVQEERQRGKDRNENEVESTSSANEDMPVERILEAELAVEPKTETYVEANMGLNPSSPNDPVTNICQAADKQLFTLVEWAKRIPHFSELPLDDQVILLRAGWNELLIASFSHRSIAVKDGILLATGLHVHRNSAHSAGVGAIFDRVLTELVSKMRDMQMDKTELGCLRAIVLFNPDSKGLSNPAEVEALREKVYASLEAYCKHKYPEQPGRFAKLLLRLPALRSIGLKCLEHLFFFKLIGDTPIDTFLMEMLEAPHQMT
The target in experiment [15] is Thyroid hormone receptor beta (Homo sapiens) (UniProt P10828). The experiment in a line: qHTS assay for small molecule agonists of thyroid hormone receptor beta signaling (AID 588545; calls by dose curve). As to conditions: TR-UAS-bla GripTite HEK 293, beta-lactamase ratio, agonist mode, 18 h; series mostly up to 76.7 µM. In outline:
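In this cell-based screen, titrated compounds act on HEK 293 cells held in medium with 2% charcoal/dextran FBS, NEAA and pyruvate for 18 hrs at 37 C. Responses are expressed relative to T3 (10 nM) as 100% and basal DMSO as 0%.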

A short description of experiment [16]: qHTS assay for small molecule antagonists of retinoid X receptor alpha signaling (AID 588546).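 Note: cells stimulated with 9-cis-retinoic acid as agonist; % is set by controls: 0 for no effect and ±100 for the full control effect.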 As to conditions: HEK293T RXRa-UAS-bla, beta-lactamase ratio, antagonist mode; measured here: W530 green channel, cytotoxicity proxy. An outline of the steps: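 Beta-lactamase reporter inhibition, read as CCF4 fluorescence ratio (ex 405, em 460/530 nm) after 2 h at RT. HEK293T UAS-bla cells, 2500/well, were stimulated with 9-cis-RA at 500 or 100 nM final alongside test compound for 18 h at 37 C.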

The target in experiment [17] is Tumor necrosis factor (Homo sapiens) (UniProt P01375). Nature of the experiment: qHTS assay to identify small molecules that stimulate Tumor Necrosis Factor-alpha (TNF-alpha) secretion (AID 651757; active = well fitted curve in the direction sought with a large enough effect in the signal ratio; the % refers to the signal ratio; note: 0% is about no effect). Conditions: Human cells, HTRF 665/615 ratio; series mostly up to 92.2 µM. In outline: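 Read-out is HTRF, a TR-FRET sandwich of cryptate- and XL665-labeled anti-TNF-alpha antibodies detecting cytokine secreted by THP-1 cells. Cells had been incubated with test compounds at 37 C for 17 hrs beforehand.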
Tumor necrosis factor (Homo sapiens), sequence (P01375 whole entry, looked up): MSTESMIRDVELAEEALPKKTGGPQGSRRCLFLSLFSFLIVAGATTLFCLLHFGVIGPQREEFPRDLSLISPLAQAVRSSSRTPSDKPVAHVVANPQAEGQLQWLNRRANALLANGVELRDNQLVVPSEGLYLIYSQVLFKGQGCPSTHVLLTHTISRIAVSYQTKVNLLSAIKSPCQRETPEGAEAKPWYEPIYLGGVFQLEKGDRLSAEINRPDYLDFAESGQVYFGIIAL

Experiment [18] is described as follows: qHTS assay for small molecule antagonists of the retinoid-related orphan receptor gamma (ROR-gamma) signaling pathway - cell viability counter screen (AID 720652; active = well fitted curve in the direction sought with a large enough effect in the repeat runs; an effect the other way counts as inactive or inconclusive;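 note: compound exposure lasted 16 hr before ATP read; % is set by controls: 0 for no effect and ±100 for the full control effect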). As to conditions: RORgamma reporter cell line viability counter screen; series mostly up to 92.2 µM. An outline of the steps:
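Luminescence from CellTiter-Glo after 30 min at room temperature reported cellular ATP as the cytotoxicity measure. Cells were the CHO reporter line with doxycycline-induced ROR-gamma expression, exposed to compound for 16 hr at 37 C.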

Experiment [19] addresses Nuclear receptor subfamily 1 group I member 2 (Rattus norvegicus) (UniProt Q9R1A7). Nature of the experiment: qHTS assay for small molecule activators of the rat pregnane X receptor (rPXR) signaling pathway (AID 651751; call rule not given here; note: 0% is about no effect). Conditions: rPXR reporter cells, luciferase (One-Glo), 24 h.
The nature of experiment [20]: Cell Viability - Jurkat (AID 426;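 active = dose-dependent loss of cell ATP signal giving a full or clear fitted curve, ranked by lower potency value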;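 note: potency is the fitted concentration of half-maximal effect; cells exposed to compound for 40 hours at 37 °C before ATP read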). As to conditions: qHTS. In outline:
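qHTS, 1536-well; Jurkat E6-1, 5000 cells/well, complete medium; cpd 40 hr, 37 °C; CellTiter-Glo 20 min RT; luminescence. AC50 by Hill fit.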

Cytochrome P450 3A4 (Homo sapiens), sequence (P08684 whole entry, looked up): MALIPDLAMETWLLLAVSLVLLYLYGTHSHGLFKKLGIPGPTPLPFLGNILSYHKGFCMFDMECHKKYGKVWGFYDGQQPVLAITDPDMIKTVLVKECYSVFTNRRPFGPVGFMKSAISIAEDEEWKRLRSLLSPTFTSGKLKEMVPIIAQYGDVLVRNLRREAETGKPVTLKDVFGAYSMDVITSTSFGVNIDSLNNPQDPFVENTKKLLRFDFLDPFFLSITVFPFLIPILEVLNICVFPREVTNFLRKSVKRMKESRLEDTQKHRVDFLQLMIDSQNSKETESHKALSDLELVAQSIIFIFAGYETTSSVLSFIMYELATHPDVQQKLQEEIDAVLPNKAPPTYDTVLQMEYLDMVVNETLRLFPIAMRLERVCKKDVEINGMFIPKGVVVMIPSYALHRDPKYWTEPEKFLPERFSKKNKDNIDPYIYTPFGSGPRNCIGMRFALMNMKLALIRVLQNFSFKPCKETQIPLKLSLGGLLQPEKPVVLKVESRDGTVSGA
Peroxisome proliferator-activated receptor gamma (Homo sapiens), sequence (P37231 whole entry, looked up): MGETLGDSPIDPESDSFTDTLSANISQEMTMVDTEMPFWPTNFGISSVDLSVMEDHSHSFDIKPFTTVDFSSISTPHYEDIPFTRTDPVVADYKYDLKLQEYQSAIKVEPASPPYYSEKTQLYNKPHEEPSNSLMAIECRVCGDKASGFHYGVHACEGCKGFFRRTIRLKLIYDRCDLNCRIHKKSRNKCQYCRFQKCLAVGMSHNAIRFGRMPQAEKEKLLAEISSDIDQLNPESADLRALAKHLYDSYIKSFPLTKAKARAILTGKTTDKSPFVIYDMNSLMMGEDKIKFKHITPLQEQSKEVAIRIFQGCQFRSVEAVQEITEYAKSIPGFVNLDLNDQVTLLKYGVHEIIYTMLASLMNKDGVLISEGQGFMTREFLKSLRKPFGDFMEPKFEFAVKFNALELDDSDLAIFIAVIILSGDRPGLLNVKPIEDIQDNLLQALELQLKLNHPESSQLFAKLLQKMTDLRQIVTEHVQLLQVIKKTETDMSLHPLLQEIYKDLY
Thyroid hormone receptor beta (Homo sapiens), sequence (P10828 whole entry, looked up): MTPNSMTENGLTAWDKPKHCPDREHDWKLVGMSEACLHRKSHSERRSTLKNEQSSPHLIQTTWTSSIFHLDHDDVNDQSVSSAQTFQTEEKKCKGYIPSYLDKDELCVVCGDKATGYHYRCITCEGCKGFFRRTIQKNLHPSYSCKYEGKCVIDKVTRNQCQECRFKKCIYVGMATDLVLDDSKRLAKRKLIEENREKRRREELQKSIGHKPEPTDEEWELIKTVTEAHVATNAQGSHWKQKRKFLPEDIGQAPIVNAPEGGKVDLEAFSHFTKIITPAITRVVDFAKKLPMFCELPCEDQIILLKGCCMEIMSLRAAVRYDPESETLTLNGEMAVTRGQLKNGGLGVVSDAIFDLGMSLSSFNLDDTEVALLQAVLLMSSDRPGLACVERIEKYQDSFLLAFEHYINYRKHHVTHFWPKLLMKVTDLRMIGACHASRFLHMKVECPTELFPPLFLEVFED
Nuclear receptor subfamily 1 group I member 2 (Rattus norvegicus), sequence (Q9R1A7 whole entry, looked up): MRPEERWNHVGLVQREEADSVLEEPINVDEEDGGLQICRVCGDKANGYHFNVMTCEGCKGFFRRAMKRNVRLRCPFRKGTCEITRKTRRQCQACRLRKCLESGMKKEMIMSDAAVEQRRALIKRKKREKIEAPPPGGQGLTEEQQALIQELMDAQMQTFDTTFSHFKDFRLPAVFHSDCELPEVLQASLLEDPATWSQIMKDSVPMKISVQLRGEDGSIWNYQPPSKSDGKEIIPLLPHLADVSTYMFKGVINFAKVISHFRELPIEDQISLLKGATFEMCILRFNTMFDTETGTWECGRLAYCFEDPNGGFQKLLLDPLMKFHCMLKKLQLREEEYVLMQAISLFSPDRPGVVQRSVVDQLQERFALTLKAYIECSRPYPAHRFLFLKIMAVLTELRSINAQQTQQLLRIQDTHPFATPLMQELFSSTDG

As to `CCCC[N+](=O)[O-]`, in experiment [1], the Potency is > 92 µM (inactive). The Potency entry in [2], in [3], in experiment [4], in experiment [5], in experiment [6] and in experiment [7] was “inactive” throughout. Besides, the Potency entry in [8], in experiment [9], in experiment [10], in experiment [11], in experiment [15] and in [18] was “inactive” each time. The result in [12], in experiment [14] and in experiment [17] was inactive. The max response is -5.28% in experiment [13], -4.37% in experiment [16] and 1.76% (inactive) in experiment [19].

Regarding `ClC(Br)Br`, the Potency in experiment [1] was > 92 µM (inactive). Moreover, the Potency result in experiment [2], in [3], in experiment [4], in [5], in experiment [6] and in [7] was “inactive” throughout. In addition, the Potency result in experiment [9], in experiment [10], in [11], in experiment [15] and in [18] was “inactive” in each case. Further, the result in [12], in experiment [14] and in [17] was inactive. Besides, the max response in [13] was -3.88%; in experiment [16], -8.78%; in experiment [19] it was 0.757% (inactive).

On to `c1ccc(N=NNc2ccccc2)cc1`, for which the Potency in [20] and in [1] was > 92 µM (inactive) each time. Moreover, the Potency entry in [3], in experiment [4], in experiment [5], in experiment [6], in experiment [7] and in experiment [8] was “inactive” throughout. The Potency result in [9], in experiment [10], in experiment [11], in experiment [15] and in experiment [18] was “inactive” each time. Besides, the result in [12], in experiment [14] and in experiment [17] was inactive. The values for the max response in [13] and in [16] were 7.75% and -2.24%, respectively.

For the compound `COC(=O)c1ccccc1N`, in [1], the Potency is > 92 µM (inactive). For the same compound, the Potency result in experiment [2], in experiment [3], in experiment [4], in experiment [5], in experiment [6] and in experiment [7] was “inactive” each time. Moreover, the Potency entry in experiment [8], in [9], in experiment [10], in experiment [11], in experiment [15] and in [18] was “inactive” in each case. For the same compound, the outcome in experiment [12], in experiment [14] and in experiment [17] was inactive. Moreover, the figures for the max response in [13], in [16] and in experiment [19] were -15.1%, 0.965% and -0.835% (inactive), respectively.

On to `CC(C)Br`, for which the Potency in [20] and in experiment [1] was > 92 µM (inactive) in each case. For the same compound, the Potency result in experiment [2], in experiment [3], in experiment [4], in experiment [5], in experiment [6] and in experiment [7] was “inactive” in each case. In addition, the Potency result in [8], in experiment [9], in experiment [10], in experiment [11], in experiment [15] and in experiment [18] was “inactive” in each case. The outcome in [12], in experiment [14] and in [17] was inactive. Besides, the max response was -8.42% in [13], 4.33% in [16] and -2.97% (inactive) in experiment [19].

As to `c1ccc(NNc2ccccc2)cc1`, the Potency in experiment [20] and in experiment [1] was > 92 µM (inactive) each time. The Potency result in experiment [2], in [3], in experiment [4], in experiment [5], in experiment [6] and in experiment [7] was “inactive” each time. Besides, the Potency result in experiment [8], in [9], in experiment [10], in experiment [11], in experiment [15] and in experiment [18] was “inactive” throughout. The max response in experiment [13] is -6.25% and -9.7%; in experiment [16] it was -8.78% and -5.97%; in [19], 12.1% (inactive) and 2.7% (inactive). The compound was called inactive in [14] and in experiment [17].

As for `O=c1ccc(=O)[nH][nH]1`, the Potency in experiment [20] and in [1] was > 92 µM (inactive) in each case. Also, the Potency entry in experiment [2], in experiment [3], in [4], in experiment [5], in experiment [6] and in experiment [7] was “inactive” throughout. Further, the Potency entry in experiment [8], in [9], in experiment [10], in experiment [11], in experiment [15] and in experiment [18] was “inactive” throughout. Moreover, the result in [12], in experiment [14] and in experiment [17] was inactive. Besides, the max response in experiment [13] is -8.67% and -14.6%; in [16], -4.32% and 8.97%; in [19], 0.0495% (inactive) and -4.15% (inactive).
